According to the supplement of paper PMC10849652:
Targets with a hit are over-represented here; the source holds about 7,900 in all. About 0.6% of all pairs of compound and target were hits. Unmarked numbers belong to inactive results.

Assays:
Assay in all cases: log2 fold change, soluble protein after heating vs DMSO (PISA); higher = thermal stabilisation; K562 cells, 10 uM, 30 min; active = over 0.2 and 3.5 SD of the protein, either way, in both replicates (recomputed)
saracatinib = compound: CN1CCN(CCOc2cc(OC3CCOCC3)c3c(Nc4c(Cl)ccc5c4OCO5)ncnc3c2)CC1 [saracatinib]
Outline: (§1)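 K562 cells (2×10^6 cells/mL) were treated with 10 μM compound for 30 min, and aliquots were heated for 3 min over 48°C-58°C. Pooled aliquots were extracted in PBS with 0.5% NP-40 at 4°C, and the supernatant after 21,000xg for 90 min was measured by TMTpro 16plex LC-MS/MS with channel sums equalised. Reported thermal stability, relative to control samples and from duplicates, is a log2 fold change.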

sotrastaurin = compound: CN1CCN(c2nc(C3=C(c4c[nH]c5ccccc45)C(=O)NC3=O)c3ccccc3n2)CC1 [sotrastaurin]
Outline: as §1

alvocidib = compound: CN1CC[C@H](c2c(O)cc(O)c3c(=O)cc(-c4ccccc4Cl)oc23)[C@H](O)C1 [alvocidib]
Outline: as §1

Tubastatin A = compound: CN1CCc2c(c3ccccc3n2Cc2ccc(C(=O)NO)cc2)C1 [Tubastatin A]
Outline: as §1

[1] = compound: CNC(=O)C1=CC=CC=C1NC2=NC(=NC=C2Cl)NC3=C(C=C(C=C3)N4CCOCC4)OC
Outline: as §1

defactinib = compound: CNC(=O)c1ccc(Nc2ncc(C(F)(F)F)c(NCc3nccnc3N(C)S(C)(=O)=O)n2)cc1 [defactinib]
Outline: as §1

rucaparib = compound: CNCc1ccc(-c2[nH]c3cc(F)cc4c3c2CCNC4=O)cc1 [rucaparib]
Outline: as §1

[2] = compound: CNc1nc(-c2ccc3c(N)n[nH]c3c2)cc(N2C[C@@H](C(=O)NC3CCCCC3)CC[C@H]2C)n1
Outline: as §1

encorafenib = compound: COC(=O)N[C@@H](C)CNc1nccc(-c2cn(C(C)C)nc2-c2cc(Cl)cc(NS(C)(=O)=O)c2F)n1 [encorafenib]
Outline: as §1

[3] = compound: COC(=O)[C@H](CCSC)NC(=O)C1=C(C=C(C=C1)NC[C@H](CS)N)C2=CC=CC=C2
Outline: as §1

[4] = compound: COC1=CC=C(C=C1)CN2C=CC3=C2C=C(C=C3)C(=O)NO
Outline: as §1

filanesib = compound: CON(C)C(=O)N1N=C(c2cc(F)ccc2F)S[C@@]1(CCCN)c1ccccc1 [filanesib]
Outline: as §1

zotarolimus = compound: CO[C@H]1C[C@@H]2CC[C@@H](C)[C@@](O)(O2)C(=O)C(=O)N2CCCC[C@H]2C(=O)O[C@H]([C@H](C)C[C@@H]2CC[C@H](n3cnnn3)[C@H](OC)C2)CC(=O)[C@H](C)/C=C(\C)[C@@H](O)[C@@H](OC)C(=O)[C@H](C)C[C@H](C)/C=C/C=C/C=C/1C [zotarolimus]
Outline: as §1

idasanutlin = compound: COc1cc(C(=O)O)ccc1NC(=O)[C@@H]1N[C@@H](CC(C)(C)C)[C@](C#N)(c2ccc(Cl)cc2F)[C@H]1c1cccc(Cl)c1F [idasanutlin]
Outline: as §1

alisertib = compound: COc1cc(Nc2ncc3c(n2)-c2ccc(Cl)cc2C(c2c(F)cccc2OC)=NC3)ccc1C(=O)O [alisertib]
Outline: as §1

[5] = compound: COc1cc2nc(-c3cc(F)ccc3O)nc(N[C@@H]3CNC[C@H]3C(C)(C)O)c2cc1OC
Outline: as §1

gefitinib = compound: COc1cc2ncnc(Nc3ccc(F)c(Cl)c3)c2cc1OCCCN1CCOCC1 [gefitinib]
Outline: as §1

[6] = compound: COc1cccc2cc(-c3nc([C@H]4CC[C@H](C(=O)O)CC4)n4ncnc(N)c34)[nH]c12
Outline: as §1

lapatinib = compound: CS(=O)(=O)CCNCc1ccc(-c2ccc3ncnc(Nc4ccc(OCc5cccc(F)c5)c(Cl)c4)c3c2)o1 [lapatinib]
Outline: as §1

pictilisib = compound: CS(=O)(=O)N1CCN(Cc2cc3nc(-c4cccc5[nH]ncc45)nc(N4CCOCC4)c3s2)CC1 [pictilisib]
Outline: as §1

UniProt Q6P4A8, sequence (Q6P4A8 whole entry, looked up): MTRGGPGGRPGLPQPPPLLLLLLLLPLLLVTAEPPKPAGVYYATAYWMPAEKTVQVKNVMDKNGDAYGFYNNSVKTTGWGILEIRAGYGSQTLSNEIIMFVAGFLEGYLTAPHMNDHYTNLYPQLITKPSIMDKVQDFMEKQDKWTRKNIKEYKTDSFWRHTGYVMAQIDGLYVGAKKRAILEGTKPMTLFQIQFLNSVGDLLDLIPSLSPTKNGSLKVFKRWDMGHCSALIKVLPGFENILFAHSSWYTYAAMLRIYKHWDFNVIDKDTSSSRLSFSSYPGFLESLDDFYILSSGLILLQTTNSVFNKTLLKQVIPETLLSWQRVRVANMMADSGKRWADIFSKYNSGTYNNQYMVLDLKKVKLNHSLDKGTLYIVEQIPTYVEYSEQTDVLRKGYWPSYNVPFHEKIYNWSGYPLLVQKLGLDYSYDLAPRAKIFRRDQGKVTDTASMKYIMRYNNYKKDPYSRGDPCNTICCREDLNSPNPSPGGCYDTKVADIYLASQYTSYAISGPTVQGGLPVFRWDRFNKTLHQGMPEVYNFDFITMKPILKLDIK
UniProt P0CAP2, sequence (P0CAP2 whole entry, looked up): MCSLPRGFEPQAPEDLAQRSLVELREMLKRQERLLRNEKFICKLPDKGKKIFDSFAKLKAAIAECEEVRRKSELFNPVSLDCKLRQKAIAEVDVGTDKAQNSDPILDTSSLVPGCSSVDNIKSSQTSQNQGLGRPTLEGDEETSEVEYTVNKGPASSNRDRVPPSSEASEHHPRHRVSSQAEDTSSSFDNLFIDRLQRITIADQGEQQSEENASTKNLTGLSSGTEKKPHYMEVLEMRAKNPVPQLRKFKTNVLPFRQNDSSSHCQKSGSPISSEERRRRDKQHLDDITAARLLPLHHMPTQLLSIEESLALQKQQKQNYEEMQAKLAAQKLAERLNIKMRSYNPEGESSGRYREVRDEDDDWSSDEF
UniProt Q8WXF1, sequence (Q8WXF1 whole entry, looked up): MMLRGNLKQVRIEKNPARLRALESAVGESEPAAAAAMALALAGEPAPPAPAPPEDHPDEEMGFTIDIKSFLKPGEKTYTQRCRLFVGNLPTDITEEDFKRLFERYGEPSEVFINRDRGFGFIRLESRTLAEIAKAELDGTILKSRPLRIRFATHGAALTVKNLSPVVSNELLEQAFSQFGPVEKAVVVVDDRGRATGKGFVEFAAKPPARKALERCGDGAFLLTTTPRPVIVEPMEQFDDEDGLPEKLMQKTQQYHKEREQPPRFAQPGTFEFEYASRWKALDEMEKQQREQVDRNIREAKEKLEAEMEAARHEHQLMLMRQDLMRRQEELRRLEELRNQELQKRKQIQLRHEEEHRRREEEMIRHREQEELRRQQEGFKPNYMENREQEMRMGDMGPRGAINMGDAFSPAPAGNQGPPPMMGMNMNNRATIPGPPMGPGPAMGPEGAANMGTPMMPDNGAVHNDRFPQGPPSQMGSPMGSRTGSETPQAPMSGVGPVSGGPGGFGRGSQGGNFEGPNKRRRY
UniProt Q9NR22, sequence (Q9NR22 whole entry, looked up): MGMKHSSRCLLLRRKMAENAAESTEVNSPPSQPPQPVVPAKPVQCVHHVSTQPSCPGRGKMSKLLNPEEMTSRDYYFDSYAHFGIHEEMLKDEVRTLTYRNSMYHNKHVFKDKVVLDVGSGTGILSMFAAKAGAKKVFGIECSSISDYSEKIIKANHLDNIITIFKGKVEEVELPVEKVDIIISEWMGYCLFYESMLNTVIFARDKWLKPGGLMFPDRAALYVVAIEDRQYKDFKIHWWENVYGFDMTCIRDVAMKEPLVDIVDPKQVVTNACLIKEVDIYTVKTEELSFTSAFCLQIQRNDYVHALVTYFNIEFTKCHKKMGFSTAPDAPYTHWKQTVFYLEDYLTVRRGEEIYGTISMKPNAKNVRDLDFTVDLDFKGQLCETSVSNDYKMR
UniProt P13861, sequence (P13861 whole entry, looked up): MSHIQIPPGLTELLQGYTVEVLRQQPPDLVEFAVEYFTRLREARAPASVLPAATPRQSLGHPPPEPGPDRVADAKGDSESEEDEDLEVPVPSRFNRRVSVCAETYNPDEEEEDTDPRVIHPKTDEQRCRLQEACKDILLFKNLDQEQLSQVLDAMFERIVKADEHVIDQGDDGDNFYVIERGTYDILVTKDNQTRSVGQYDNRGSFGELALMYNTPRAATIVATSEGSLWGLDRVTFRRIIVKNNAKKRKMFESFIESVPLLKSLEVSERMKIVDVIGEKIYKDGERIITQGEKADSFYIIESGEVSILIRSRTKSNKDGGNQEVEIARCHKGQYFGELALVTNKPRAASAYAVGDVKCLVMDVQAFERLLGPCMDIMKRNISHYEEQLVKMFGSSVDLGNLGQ
UniProt Q00577, sequence (Q00577 whole entry, looked up): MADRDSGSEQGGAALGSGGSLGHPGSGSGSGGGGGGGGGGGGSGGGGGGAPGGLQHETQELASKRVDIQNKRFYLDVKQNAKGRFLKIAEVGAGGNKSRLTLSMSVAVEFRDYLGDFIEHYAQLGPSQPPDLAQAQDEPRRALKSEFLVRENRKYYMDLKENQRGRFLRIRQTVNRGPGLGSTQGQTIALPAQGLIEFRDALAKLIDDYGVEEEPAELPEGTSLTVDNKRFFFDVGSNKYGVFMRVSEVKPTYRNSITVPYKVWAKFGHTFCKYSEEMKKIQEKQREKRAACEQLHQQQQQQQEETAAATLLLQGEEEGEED
UniProt P15735, sequence (P15735 whole entry, looked up): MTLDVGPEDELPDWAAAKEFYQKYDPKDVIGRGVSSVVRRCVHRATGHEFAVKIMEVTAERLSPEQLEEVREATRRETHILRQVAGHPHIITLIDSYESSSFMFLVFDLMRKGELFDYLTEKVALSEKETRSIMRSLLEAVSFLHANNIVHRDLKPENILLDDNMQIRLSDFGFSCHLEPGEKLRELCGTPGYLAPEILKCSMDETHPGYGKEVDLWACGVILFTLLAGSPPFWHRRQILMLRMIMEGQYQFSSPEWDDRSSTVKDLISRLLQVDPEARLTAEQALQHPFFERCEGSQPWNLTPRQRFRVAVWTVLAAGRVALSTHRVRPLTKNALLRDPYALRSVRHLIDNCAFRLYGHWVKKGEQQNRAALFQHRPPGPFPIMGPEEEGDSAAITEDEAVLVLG
UniProt P28072, sequence (P28072 whole entry, looked up): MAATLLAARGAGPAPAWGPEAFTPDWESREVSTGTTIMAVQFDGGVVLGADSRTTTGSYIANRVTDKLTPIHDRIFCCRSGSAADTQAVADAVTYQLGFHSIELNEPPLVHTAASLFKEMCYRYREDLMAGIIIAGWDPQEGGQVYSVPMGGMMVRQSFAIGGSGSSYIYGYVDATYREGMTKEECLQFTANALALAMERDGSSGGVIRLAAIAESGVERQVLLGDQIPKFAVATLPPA
UniProt O96013, sequence (O96013 whole entry, looked up): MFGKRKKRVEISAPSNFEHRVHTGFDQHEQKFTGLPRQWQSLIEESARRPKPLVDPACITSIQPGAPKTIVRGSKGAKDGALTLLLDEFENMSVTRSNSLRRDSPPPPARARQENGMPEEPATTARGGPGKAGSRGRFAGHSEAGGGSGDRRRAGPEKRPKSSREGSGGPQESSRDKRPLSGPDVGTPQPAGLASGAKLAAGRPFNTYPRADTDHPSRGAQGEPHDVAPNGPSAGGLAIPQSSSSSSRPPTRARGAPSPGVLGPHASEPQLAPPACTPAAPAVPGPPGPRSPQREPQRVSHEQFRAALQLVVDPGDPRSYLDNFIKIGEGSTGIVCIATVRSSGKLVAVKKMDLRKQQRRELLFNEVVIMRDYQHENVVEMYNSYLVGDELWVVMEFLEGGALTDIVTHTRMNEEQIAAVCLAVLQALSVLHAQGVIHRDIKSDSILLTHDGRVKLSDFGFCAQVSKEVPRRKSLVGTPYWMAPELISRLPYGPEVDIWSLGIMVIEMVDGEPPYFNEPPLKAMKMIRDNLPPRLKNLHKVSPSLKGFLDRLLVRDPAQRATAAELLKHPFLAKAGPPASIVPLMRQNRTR
UniProt Q53EL6, sequence (Q53EL6 whole entry, looked up): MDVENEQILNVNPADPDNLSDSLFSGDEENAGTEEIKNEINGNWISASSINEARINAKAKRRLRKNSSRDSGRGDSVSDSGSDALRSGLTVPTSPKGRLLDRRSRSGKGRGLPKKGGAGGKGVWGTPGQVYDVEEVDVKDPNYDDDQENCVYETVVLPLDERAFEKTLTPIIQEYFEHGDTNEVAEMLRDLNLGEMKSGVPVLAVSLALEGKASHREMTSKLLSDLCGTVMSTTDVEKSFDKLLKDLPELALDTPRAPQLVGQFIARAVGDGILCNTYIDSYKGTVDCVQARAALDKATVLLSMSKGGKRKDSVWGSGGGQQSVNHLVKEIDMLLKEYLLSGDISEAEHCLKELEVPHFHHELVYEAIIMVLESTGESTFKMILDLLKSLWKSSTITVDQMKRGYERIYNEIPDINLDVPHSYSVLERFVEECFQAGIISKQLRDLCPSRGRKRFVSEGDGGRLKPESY
UniProt Q96KB5, sequence (Q96KB5 whole entry, looked up): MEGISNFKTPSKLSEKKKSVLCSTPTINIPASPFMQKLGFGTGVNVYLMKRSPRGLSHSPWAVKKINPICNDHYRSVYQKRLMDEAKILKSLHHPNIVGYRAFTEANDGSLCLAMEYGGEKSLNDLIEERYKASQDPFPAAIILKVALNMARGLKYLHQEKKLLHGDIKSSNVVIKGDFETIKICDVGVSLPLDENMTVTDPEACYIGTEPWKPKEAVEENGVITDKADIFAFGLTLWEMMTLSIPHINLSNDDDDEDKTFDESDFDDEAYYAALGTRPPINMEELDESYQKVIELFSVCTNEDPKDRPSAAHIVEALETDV

Row | Target | log2 fold change (saracatinib) | log2 fold change (sotrastaurin) | log2 fold change (alvocidib) | log2 fold change (Tubastatin A) | log2 fold change [1] | log2 fold change (defactinib) | log2 fold change (rucaparib) | log2 fold change [2] | log2 fold change (encorafenib) | log2 fold change [3] | log2 fold change [4] | log2 fold change (filanesib) | log2 fold change (zotarolimus) | log2 fold change (idasanutlin) | log2 fold change (alisertib) | log2 fold change [5] | log2 fold change (gefitinib) | log2 fold change [6] | log2 fold change (lapatinib) | log2 fold change (pictilisib)
1 | PRKAR2A (UniProt P13861) | 0.034 | -0.121 | -0.023 | -0.029 | 0.027 | -0.02 | -0.015 | -0.04 | 0.017 | -0.015 | -0.033 | -0.021 | 0.013 | -0.009 | -0.058 | -0.493 (active) | 0.048 | 0.006 | 0.034 | 0.057
2 | PSPC1 (UniProt Q8WXF1) | 0.007 | -0.062 | -0.068 | 0.041 | -0.036 | -0.342 (active) | 0.002 | -0.011 | 0.03 | -0.028 | 0.008 | 0.048 | 0.026 | 0.03 | -0.084 | -0.146 | 0.061 | -0.042 | 0.152 | -0.081
3 | PI4K2A (UniProt Q9BTU6) | 0.058 | 0.041 | 0.013 | -0.008 | -0.024 | -0.014 | -0.027 | -0.11 | 0.057 | 0.02 | 0.012 | -0.066 | -0.037 | -0.044 | -0.006 | -0.015 | -0.027 | 0.005 | 0 | 0.049
4 | PLD3 (UniProt Q8IV08) | 0.034 | 0.013 | -0.024 | 0.004 | 0.016 | -0.005 | -0.094 | -0.037 | 0.007 | 0.009 | -0.027 | -0.131 | -0.006 | 0.001 | -0.139 | 0.019 | 0.008 | 0.027 | -0.025 | 0.045
5 | PHKG2 (UniProt P15735) | 0.002 | -0.071 | -0.069 | 0.029 | 0.167 | 0.026 | -0.032 | 0.1 | 0.181 | -0.025 | 0.014 | -0.01 | -0.051 | 0.007 | -0.026 | 0.219 | -0.063 | 0.015 | 0.105 | -0.055
6 | PBK (UniProt Q96KB5) | 0.01 | -0.205 | -0.02 | 0.089 | 0.093 | -0.15 | 0.187 | 0.005 | 0.198 | -0.111 | -0.01 | 0.056 | 0.112 | 0.027 | -0.032 | 0.014 | 0.084 | -0.169 | -0.001 | 0.086
7 | PSMC3 (UniProt P17980) | -0.043 | -0.035 | 0.058 | 0.011 | 0 | 0.06 | 0.033 | 0.003 | 0.026 | 0.004 | -0.035 | 0.043 | 0.001 | 0.045 | -0.056 | -0.015 | -0.045 | -0.038 | 0.047 | 0.013
8 | POLR2M (UniProt P0CAP2) | 0.061 | 0.019 | 0.123 | 0.005 | -0.015 | 0.041 | 0.05 | -0.021 | 0.092 | 0.017 | -0.025 | -0.004 | -0.05 | -0.022 | -0.015 | 0.094 | -0.08 | 0.054 | -0.044 | -0.254 (active)
9 | PTDSS1 (UniProt P48651) | -0.011 | 0.006 | 0.129 | 0.048 | -0.065 | 0.13 | 0.292 | 0.07 | 0.224 | 0.01 | -0.015 | 0.075 | 0.053 | 0.124 | -0.098 | -0.071 | 0.041 | -0.012 | 0.04 | -0.098
10 | PURA (UniProt Q00577) | 0.061 | 0.063 | 0.321 | 0.001 | 0.059 | 0.347 | 0.309 | 0.076 | 0.086 | 0.04 | -0.336 | 0.277 | -0.093 | 0.179 | -0.106 | -0.052 | -0.024 | -0.113 | 0.104 | -0.071
11 | PSMB6 (UniProt P28072) | -0.027 | -0.017 | 0.115 | 0.019 | -0.022 | 0.089 | -0.043 | 0.011 | 0.03 | 0.017 | -0.055 | 0.075 | -0.018 | 0.044 | -0.062 | -0.014 | -0.027 | 0.018 | 0.035 | -0.017
12 | PDCD4 (UniProt Q53EL6) | -0.008 | 0.138 | -0.113 | 0 | 0.177 | -0.243 | -0.113 | 0.114 | 0.073 | -0.097 | 0.055 | -0.153 | 0.251 | -0.161 | -0.025 | 0.018 | 0.057 | 0.16 | 0.032 | 0.083
13 | PLBD1 (UniProt Q6P4A8) | 0.024 | 0.071 | -0.017 | -0.013 | 0.054 | 0.023 | 0.034 | 0.001 | 0.001 | 0 | -0.076 | -0.051 | -0.057 | 0.019 | 0.169 | -0.016 | 0.019 | 0.048 | 0.03 | 0.039
14 | PAK4 (UniProt O96013) | -0.047 | 0.098 | -0.06 | 0.005 | -0.012 | -0.017 | -0.067 | 0 | 0.085 | 0.03 | -0.106 | 0.068 | 0.03 | -0.021 | 0.153 | 0.195 | 0 | 0.075 | -0.047 | 0.072
15 | PRPF40A (UniProt O75400) | -0.026 | -0.099 | -0.171 | 0.103 | -0.197 | -0.219 | 0.029 | -0.03 | 0.026 | -0.024 | 0.082 | 0.135 | 0.029 | 0.058 | 0.024 | -0.091 | 0.042 | -0.045 | 0.018 | -0.027
16 | PRMT8 (UniProt Q9NR22) | 0.015 | -0.046 | -0.029 | -0.09 | -0.009 | -0.039 | -0.059 | 0.052 | 0.01 | -0.122 | -0.143 | -0.162 | -0.014 | -0.109 | -0.028 | -0.019 | 0.002 | 0.042 | 0.145 | 0.025
